Experiment [1] is described as follows: HepG2 viability counterscreen (readout 2: ATP content) against the NCATS DSHEA and TCM libraries (AID 1794840).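 Note: HepG2 cells exposed to substances for about 24 h; 0% is about no effect.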 The procedure, abridged: (§1)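 HepG2 cells (1,000 cells/well) attached ~4 h, then treated ~24 h at 37C with substances. Protease activity read by GF-AFC (25 uM final, 30 min, Ex/Em 380/510 nm); ATP content then by CellTiter-Glo luminescence.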
For orientation: The purpose of a counterscreen is to sort out artefacts and off-target activity.

A short description of experiment [2]: HepG2 viability counterscreen (readout 1: protease activity) against the NCATS DSHEA and TCM libraries (AID 1794841).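 Note: cells exposed to compounds for about 24 h before the protease read; 0% is about no effect.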 Put shortly:
as §1

Experiment [3] has as its target Metallo-beta-lactamase type 2 (Klebsiella pneumoniae) (UniProt C7C422). The experiment can be described thus: qHTS to identify inhibitors of the New Delhi Metallo-beta-lactamase (NDM): assay validation screen against the NCATS LOPAC Collection (AID 1794843).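 Note: nitrocefin turnover by NDM-1 measured as 485 nm absorbance at plateau; % is set by controls: 0 for no effect and ±100 for the full control effect.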 The procedure, abridged:
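NDM-1 at 2 nM final in 50 mM HEPES pH 7.0 with 1 uM ZnSO4 and 0.01% Tween20 was preincubated with library compounds in DMSO. Nitrocefin (50 uM stock) was then added, and absorbance at 485 nm was read at the kinetic plateau.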
Background: Quantitative high-throughput screening tests each substance at several concentrations.

For experiment [4], the target named is Glutathione peroxidase 1 (Homo sapiens) (UniProt P07203). The experiment can be described thus: Primary qHTS Assay for Inhibitors of Recombinant Selenoprotein Glutathione Peroxidase 1 (GPX1) (AID 1845191). Note: nearly all actives have a fitted effect of over 65% in size. The procedure, abridged: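 GR-coupled assay: compounds preincubated 30 min at room temperature with GPX1, then reaction started with CHP; final 10 nM GPX1, 1 mM GSH, 0.5 mM CHP, 0.5 mM NADPH, 100 nM GR, 0.01% BSA, pH 7.5 Tris buffer. NADPH fluorescence (340/450 nm) read at 0 and 15 min.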
Sequence of Glutathione peroxidase 1 (Homo sapiens) (P07203 whole entry, looked up): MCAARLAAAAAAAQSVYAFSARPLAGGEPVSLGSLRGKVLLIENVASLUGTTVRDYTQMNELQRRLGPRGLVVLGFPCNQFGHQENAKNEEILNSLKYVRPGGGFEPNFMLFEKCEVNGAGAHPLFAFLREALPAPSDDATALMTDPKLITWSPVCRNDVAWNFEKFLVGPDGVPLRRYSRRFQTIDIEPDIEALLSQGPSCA

In experiment [5] the target is Phospholipid hydroperoxide glutathione peroxidase GPX4 (Homo sapiens) (UniProt P36969). Kind of experiment: Primary qHTS Assay for Inhibitors of Recombinant Selenoprotein Glutathione Peroxidase 4 (GPX4) (AID 1845192). For activity change, negative = inhibition: % is set by controls: 0 for no effect and ±100 for the full control effect. Note: nearly all actives have a fitted effect of over 65% in size. Note: potency is the fitted concentration of half-maximal effect. The procedure, abridged: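 GR-coupled assay: recombinant GPX4 preincubated 30 min with compound at room temperature; final 200 nM GPX4, 1 mM GSH, 0.5 mM cumene hydroperoxide, 0.5 mM NADPH, 100 nM GR, 0.01% BSA, pH 7.5 Tris. NADPH fluorescence (340/450 nm) read at 0 and 15 min.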
Sequence of Phospholipid hydroperoxide glutathione peroxidase GPX4 (Homo sapiens) (P36969 whole entry, looked up): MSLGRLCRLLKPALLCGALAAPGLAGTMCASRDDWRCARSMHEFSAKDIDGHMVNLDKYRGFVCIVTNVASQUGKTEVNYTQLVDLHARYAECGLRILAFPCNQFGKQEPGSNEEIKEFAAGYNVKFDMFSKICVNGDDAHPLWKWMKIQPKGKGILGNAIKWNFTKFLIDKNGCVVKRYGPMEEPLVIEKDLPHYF

For experiment [6], the target named is Catechol O-methyltransferase (Homo sapiens) (UniProt P21964). Kind of experiment: Confirmatory Screen for Target Class Profiling of Small Molecule Inhibitors of Methyltransferases (AID 1745852; calls by dose curve; note: potency is the fitted concentration of half-maximal effect; for activity change, negative = inhibition: % is set by controls: 0 for no effect and ±100 for the full control effect). The settings on record: MTase-Glo luminescence, SAH detection, recombinant enzyme; measured here: COMT max response; stronger effect = lower value.
Sequence of Catechol O-methyltransferase (Homo sapiens) (P21964 whole entry, looked up): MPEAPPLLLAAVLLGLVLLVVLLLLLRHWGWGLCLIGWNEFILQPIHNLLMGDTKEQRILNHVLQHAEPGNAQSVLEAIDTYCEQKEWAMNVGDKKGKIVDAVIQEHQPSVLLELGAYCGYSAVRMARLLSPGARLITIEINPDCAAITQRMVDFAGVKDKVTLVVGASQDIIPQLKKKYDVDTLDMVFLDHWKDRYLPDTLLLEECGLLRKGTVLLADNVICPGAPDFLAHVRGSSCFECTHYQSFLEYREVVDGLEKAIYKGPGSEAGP
In experiment [7] the target is Guanidinoacetate N-methyltransferase (Homo sapiens) (UniProt Q14353). Described as above. As to conditions: activity change, negative = inhibition: at 57.3 µM (top of the series) unless noted.
Experiment [8] deals with Nicotinamide N-methyltransferase (Homo sapiens) (UniProt P40261). The experiment is described as above. The settings on record: MTase-Glo luminescence, SAH detection, recombinant enzyme; measured here: NNMT max response; stronger effect = lower value.
Sequence of Nicotinamide N-methyltransferase (Homo sapiens) (P40261 whole entry, looked up): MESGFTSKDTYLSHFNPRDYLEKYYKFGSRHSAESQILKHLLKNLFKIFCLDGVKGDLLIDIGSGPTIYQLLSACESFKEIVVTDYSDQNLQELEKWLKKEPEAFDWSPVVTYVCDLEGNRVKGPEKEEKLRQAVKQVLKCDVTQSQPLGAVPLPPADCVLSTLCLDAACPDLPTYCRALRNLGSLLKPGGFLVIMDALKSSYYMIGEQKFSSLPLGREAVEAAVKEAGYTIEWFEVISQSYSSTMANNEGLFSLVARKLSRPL
In experiment [9] the target is Phenylethanolamine N-methyltransferase (Homo sapiens) (UniProt P11086). The experiment is described as above. The settings on record: MTase-Glo luminescence, SAH detection, recombinant enzyme; measured here: PNMT max response; stronger effect = lower value.
Sequence of Phenylethanolamine N-methyltransferase (Homo sapiens) (P11086 whole entry, looked up): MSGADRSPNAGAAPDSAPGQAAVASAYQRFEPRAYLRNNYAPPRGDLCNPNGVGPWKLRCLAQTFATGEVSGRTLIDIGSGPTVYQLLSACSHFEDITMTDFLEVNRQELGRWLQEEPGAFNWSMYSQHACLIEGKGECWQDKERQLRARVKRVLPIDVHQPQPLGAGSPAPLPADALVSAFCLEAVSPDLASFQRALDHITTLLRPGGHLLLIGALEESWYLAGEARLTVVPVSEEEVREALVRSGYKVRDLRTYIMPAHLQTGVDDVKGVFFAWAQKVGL
In experiment [10] the target is Luciferin 4-monooxygenase (Photinus pyralis) (UniProt P08659). The experiment can be described thus: Primary firefly luciferase (FLuc) qHTS assay for identification of artifact compounds. (AID 1845220).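 For activity change, negative = inhibition: plate controls were DMSO vehicle for no effect and no enzyme for full effect.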 Note: nearly all actives have a fitted effect of over 60% in size. Put shortly: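 D-luciferin and ATP (10 uM each, final) in Tris acetate buffer pH 7.6 were incubated with compounds for 15 min at room temperature. The reaction was started with 10 nM Photinus pyralis luciferase and luminescence read after 5 min. Percent inhibition was fitted to a 4-parameter Hill equation.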

In experiment [11] the test system is Nanoluciferase (engineered Oplophorus gracilirostris luciferase). The experiment can be described thus: Primary Nanoluciferase (NLuc) qHTS assay for identification of artifact compounds. (AID 1845222).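 Note: 0% = DMSO and -100% = no enzyme.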 Put shortly:
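Diluted conditioned medium from NLuc-expressing S16 cells treated with compounds for 15 min at room temperature, then Nano-Glo substrate added; luminescence read after 5 min. Percent inhibition versus no-enzyme and DMSO controls fitted to 4-parameter Hill equation.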

Experiment [12] is described as follows: Primary redox qHTS assay for identification of artifact compounds. (AID 1845223).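 Note: 0% = DMSO and 100% = reference compound.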 The procedure, abridged:
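Amplex Red (25 uM) and HRP (250 mU/mL) in HBSS, with compounds for 15 min, then 250 uM DTT for 30 min, room temperature, dark. Fluorescence 525/598 nm read; normalized to DMSO and 10 uM DA3003; Hill fit.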

Experiment [13] in a line: Primary fluorescence-based thiol-reactive (MSTI) qHTS assay for identification of artifact compounds. (AID 1845221). Note: nearly all actives have a fitted effect of over 65% in size. Note: potency is the fitted concentration of half-maximal effect. The procedure, abridged:
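A multi-concentration qHTS design tested compounds against 4 uM MSTI, pH 7.4 phosphate-buffered saline. Plates were protected from light for 1 h at room temperature before imaging fluorescence.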

A short description of experiment [14]: NCATS anti-infectives library activity on the primary C. elegans qHTS viability assay (AID 1745855; calls by dose curve). As to conditions: C. elegans worm area imaging, day 7; at 41.8 µM (top of the series). The procedure, abridged:
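Viability read-out is GFP fluorescence of PE254-GFP-FLuc C. elegans, measured by laser cytometry (488 nm) at day 0, 3 and 7. Ten L1 worms per well were incubated 7 days at 21 °C with compounds and bacterial capsules in S medium.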

A short description of experiment [15]: Viability counterscreen for antagonist of constitutive androstane receptor (CAR) against the NCATS DSHEA and TCM libraries (AID 1794837).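 Note: compound exposure lasted 24 h before viability reading; 0% is about no effect.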 The procedure, abridged:
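HepG2-CYP2B6-hCAR cells (2,500/well) were allowed to attach for 5 h, then exposed to compounds with 48 uM CITCO for 24 h at 37C. Viability was read by CellTiter-Fluor fluorescence after 1 h.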

Experiment [16] can be described thus: Viability counterscreen for agonist of constitutive androstane receptor (CAR) against the NCATS DSHEA and TCM libraries (AID 1794838). Note: 0% is about no effect. Put shortly:
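HepG2-CYP2B6-hCAR cells (2,500/well) attached 5 h, then got compounds plus 0.75 uM PK11195 final. After 24 h at 37C, viability read by CellTiter-Fluor fluorescence (Ex/Em 405/540 nm).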

In experiment [17] the target is Nuclear receptor subfamily 1 group I member 3 (Homo sapiens) (UniProt Q14994). The experiment can be described thus: Primary qHTS for agonist of constitutive androstane receptor (CAR) against the NCATS DSHEA and TCM libraries (AID 1794839).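 Note: HepG2 cells expressing human CAR with a CYP2B6 reporter plus PK11195 antagonist; 0% is about no effect.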 The procedure, abridged:
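HepG2-CYP2B6-hCAR cells (2,500/well) were attached for 5 h, then treated for 24 h at 37 °C with compounds plus 0.75 µM PK11195. Luciferase luminescence (ONE-Glo) was read, with CellTiter-Fluor viability (Ex/Em 405/540 nm).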

Results filed as inconclusive are left out. Calls of active or inactive are those of the source. Unless noted, calls come from the whole dose curve; as a rule, active = well fitted curve in the direction sought with a large enough effect; inconclusive = small, poorly fitted or top-dose-only effect, or another doubt; inactive = no such curve, though single readings can be large; an effect the other way counts as inactive or inconclusive.

Sequence of Nuclear receptor subfamily 1 group I member 3 (Homo sapiens) (Q14994 whole entry, looked up): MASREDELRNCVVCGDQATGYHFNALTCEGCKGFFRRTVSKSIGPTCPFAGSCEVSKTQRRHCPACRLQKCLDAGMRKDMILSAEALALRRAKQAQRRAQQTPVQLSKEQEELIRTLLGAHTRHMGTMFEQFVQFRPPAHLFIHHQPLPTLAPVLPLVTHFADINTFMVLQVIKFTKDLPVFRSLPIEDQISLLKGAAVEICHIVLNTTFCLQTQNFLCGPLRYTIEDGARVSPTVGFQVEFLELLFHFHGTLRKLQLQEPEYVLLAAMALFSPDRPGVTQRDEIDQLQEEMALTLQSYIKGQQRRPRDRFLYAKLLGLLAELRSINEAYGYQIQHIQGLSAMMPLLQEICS
Sequence of Metallo-beta-lactamase type 2 (Klebsiella pneumoniae) (C7C422 whole entry, looked up): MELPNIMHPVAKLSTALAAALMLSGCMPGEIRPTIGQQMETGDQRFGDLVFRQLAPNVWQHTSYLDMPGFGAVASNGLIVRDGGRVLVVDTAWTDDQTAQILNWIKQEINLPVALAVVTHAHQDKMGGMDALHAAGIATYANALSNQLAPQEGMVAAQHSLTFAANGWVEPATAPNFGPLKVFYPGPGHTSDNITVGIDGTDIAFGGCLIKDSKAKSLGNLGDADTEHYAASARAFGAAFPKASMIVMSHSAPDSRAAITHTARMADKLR

`Cc1c(C)c2c(c(C)c1O)CC[C@@](C)(CCC[C@H](C)CCC[C@H](C)CCCC(C)C)O2`: the outcome in [1] and in [2] was “inactive” in each case.

On to `CN1Cc2c(N)cccc2C(c2ccccc2)C1` (centres undefined), for which the outcome in experiment [3] is “inactive”. Further, the Potency result in experiment [4] and in [5] was “inactive” each time.

Consider `CN1CCC(c2c[nH]c3ccc(NC(=O)c4ccc(F)cc4)cc23)CC1`, for which the figures for the activity in [6], in experiment [8] and in experiment [9] were -8.83%, -3.82% and -4.53%, respectively. In experiment [7], the activity change, negative = inhibition was -10.4%. Further, the Potency result in experiment [4], in experiment [10], in experiment [11] and in experiment [12] was “inactive” in each case.

On to `CC1=CC(=O)CC(C)(C)C1CCC(C)OC1OC(COC(=O)c2cc(O)c(O)c(O)c2)C(O)C(O)C1O` (centres undefined), for which the activity in experiment [6] was -58.9%; in [8], 2.37%; in experiment [9], 0%. Moreover, the activity change, negative = inhibition in [7] was 0% [at 29.8 µM]. The Potency result in experiment [4], in experiment [5], in [11] and in experiment [12] was “inactive” throughout. Further, in [13], the Potency was 1.16 µM (active).

Take `CCOC(=O)[C@H]1O[C@@H]1C(=O)N[C@@H](CC(C)C)C(=O)NCCC(C)C`: the outcome in experiment [14] is “inactive”. Also, the Potency entry in [4], in experiment [10], in [13], in experiment [11] and in [12] was “inactive” throughout.

Take `CC[C@@H](C(=O)O)[C@@H]1O[C@@H]([C@@H](C)[C@H](O)[C@H](C)C(=O)[C@H](CC)[C@H]2O[C@]3(C=C[C@@H](O)[C@]4(CC[C@@](C)([C@H]5CC[C@](O)(CC)[C@H](C)O5)O4)O3)[C@H](C)C[C@@H]2C)[C@@H](C)C[C@@H]1C`: the Potency entry in experiment [4] is “inactive”.

For `CC[C@@H](C(=O)[C@@H](C)[C@@H](O)[C@H](C)CCc1ccc(C)c(O)c1C(=O)O)[C@H]1O[C@](CC)([C@H]2CC[C@](O)(CC)[C@H](C)O2)C[C@@H]1C`, the Potency result in experiment [4] is “inactive”. Besides, the Potency in experiment [5] is 4.47 µM (active).

In the case of `C[C@H]1[C@H](C)CC[C@]2(C(=O)O)CC[C@]3(C)C(=CC[C@@H]4[C@@]5(C)C[C@@H](O)[C@H](O)[C@@](C)(CO)[C@@H]5CC[C@]43C)[C@H]12`, the outcome in experiment [15], in experiment [16], in [17], in experiment [1] and in experiment [2] was “inactive” throughout. Also, the Potency entry in experiment [4], in experiment [10], in experiment [13], in experiment [11] and in experiment [12] was “inactive” throughout.

On to `Cc1ccc2c(c1)C=Cc1cc(C)ccc1C2c1cn(Cc2ccc(C(=O)Nc3nn[nH]n3)o2)c(=O)[nH]c1=S`, for which the activity is -11% in [6], -18.9% in experiment [8] and -2.77% in [9]. In addition, the activity change, negative = inhibition in experiment [7] was -0.0663%. For the same compound, the Potency result in experiment [5], in [10], in [13] and in experiment [11] was “inactive” in each case.

Take `Oc1cc(O)c2c(c1)OC(c1ccc(O)c(O)c1)C(O)C2` (centres undefined): in experiment [1], the outcome is “inactive”.

In the case of `CCCCCCCC(=O)O`, the outcome in [15], in experiment [17], in [1] and in experiment [2] was “inactive” throughout. The Potency result in experiment [4] and in experiment [5] was “inactive” in each case.

For the compound `C=Cc1cc(O)cc2nc(-c3ccc(O)c(F)c3)oc12`, the activity in experiment [6] is -54.6%; in [8], -36%; in [9], -50.4%. For the same compound, the Potency in experiment [7] was 30.4 µM (active). Besides, the Potency entry in experiment [11] and in [12] was “inactive” throughout.

With `CCCCC(=O)OCC(=O)[C@]1(O)Cc2c(O)c3c(c(O)c2[C@@H](O[C@H]2C[C@H](NC(=O)C(F)(F)F)[C@H](O)[C@H](C)O2)C1)C(=O)c1c(OC)cccc1C3=O`, the Potency entry in experiment [4] and in experiment [5] was “inactive” each time.
